# Screening data (PubChem BioAssay)
# Sampled rows, rich in hits. Any-hit rate of the full collection: about 1.2%.
# TLR9-MyD88 block: inhibitors of TLR9-MyD88 association in cells, primary screen, cell-based, CHO, BLA complementation, fluorescence; AID 504734, 2011; actives 0.21% (n = 340,000); Toll-like receptor 9 (Homo sapiens) + Myeloid differentiation primary response protein …; inhibition, % at 4.98 µM; CCF4 FRET ratio;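 active = inhibition above the mean over all tested compounds plus 3 SD, cut at about 21% in these data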;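 note: 0% = DMSO only wells and 100% = clavulanate BLA inhibitor control wells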
# Neddyl block: inhibitors of cullin neddylation, primary screen, biochemical, TR-FRET, uHTS, NAE and Ubc12; inhibition, % at 25 µM; AID 651699, 2012; actives 0.58% (n = 360,000); NEDD8-conjugating enzyme Ubc12 (Homo sapiens) + NEDD8-activating enzyme E1 regulatory …; in the data active = inhibition above about 36%
# NPR2 activator: human GC-B receptor activators, primary screen, HEK293 GC-B cells, cGMP TR-FRET, EC30 CNP | activation, % at 10 µM | Atrial natriuretic peptide receptor 2 (Homo sapiens), P20594 | actives 0.11% (n = 370,000) | 0% at EC30 CNP, 100% saturating CNP;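 active = activation at 10 µM reaching about 35% in either raw or pattern-adjusted values, limit read from the data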
# TLR4-MyD88 BLA: inhibitors of TLR4-MyD88 association in cells, primary screen, cell-based, HeLa CL3-4, BLA complementation, FRET ratio; HeLa CL3-4 TLR4/MyD88 BLA complementation; inhibition, % at 8.4 µM; actives 0.18% (n = 200,000); in the data active = inhibition above about 25%;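 note: 0% = vehicle and 100% = reference inhibitor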
# NOD2-RIPK2 inh: NOD2-RIPK2 binding disruptors in cells, primary screen, fluorescence, CHO cells, BLA complementation. inhibition, % at 4.98 µM. Receptor-interacting serine/threonine-protein kinase 2 (Homo sapiens), O43353. actives 0.38% (n = 360,000). AID 624267, 2012. CCF4 ratio; in the data active = inhibition above about 21%;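 note: 0% = vehicle only and 100% = reference blocker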
# GC-A act: GC-A stimulated cGMP production enhancers – HEK293 GC-A cells, cGMP TR-FRET, EC30 ANP, primary screen | Atrial natriuretic peptide receptor 1 (Homo sapiens), P16066 | 0% at EC30 ANP, 100% saturating ANP | activation, % at 10 µM | actives 0.14% (n = 370,000) | AID 1671463, 2021; in the data active = activation above about 40%
# NOD2 RIPK2 conf: NOD2-RIPK2 binding disruptors, retest, confirmation, fluorescence, CHO cells, BLA complementation, triplicate; CCF4 FRET; AID 624370, 2012; inhibition, % at 4.98 µM; shares compounds with NOD2-RIPK2 inh; actives 70% (n = 1,200);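 active = mean inhibition across replicates above a set limit taken from the earlier primary screen, cut at about 21% in these data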;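 note: 0% = DMSO-only wells and the high end = clavulanate BLA-blocked wells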
# NOD2 BLA counter: hits BLA reporter in NOD2-RIPK2 inhibitor counterscreen; AID 624371; inhibition, % at 4.98 µM; actives 57% (n = 1,200); shares compounds with NOD2-RIPK2 inh; CHO BLA reporter, CCF4 FRET ratio;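 active = mean inhibition above the low-control mean inhibition plus three low-control SD, cut at about 11% in these data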;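 note: 0% = DMSO only wells and 100% = clavulanate high control wells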
# Numbers without * were called inactive; . = not tested or not shown.
SMILES,TLR9-MyD88 block,Neddyl block,NPR2 activator,TLR4-MyD88 BLA,NOD2-RIPK2 inh,GC-A act,NOD2 RIPK2 conf,NOD2 BLA counter
CC(=O)Nc1cccc(-c2cc(NC(C)=O)c3ncc(-c4cccc(C(C)=O)c4)n3c2)c1,.,-5,12,.,-10,4,.,.
O=c1ccc2ccc(OCc3nnc(-c4ccccc4Br)o3)cc2o1,-10,9,-3,5,1,8,.,.
COc1ccc(NC(=O)C(C2CC2)n2c(=O)c(-c3ccccc3)nc3ccccc32)cc1 (configuration not stated),.,-2,-2,.,-4,-2,.,.
COc1ccc(-n2cc(COC(=O)NCCc3c[nH]c4ccccc34)nn2)cc1,.,.,2,.,.,-2,.,.
O=C1C(F)=CC(COC(c2ccccc2)(c2ccccc2)c2ccccc2)OC1n1cc(F)c(=O)[nH]c1=O (configuration not stated),-3,-6,-14,.,30*,-37,58*,24*
Cc1nc([N+](=O)[O-])c(Br)n1Cc1ccc(Cl)c(Cl)c1,8,-4,3,13,23*,-9,43*,-4
CC(=O)Nc1ccc(-c2ccnc3c2CC(C)(C(=O)Nc2ccc(Cl)cc2)O3)cc1 (configuration not stated),.,23,-5,.,21*,-6,10,0
Cc1ccc(CNC(=O)Nc2ccc3c(c2)N(C)C(=O)CS3)cc1,0,2,-3,4,27*,5,-3,-4
COc1ccccc1-c1nnc(Nc2nc3c(OC)cccc3s2)o1,18,-35,-5,15,26*,-2,19,3
Cc1cccc(CS(=O)(=O)c2ncc(Cl)c(C(=O)NCc3ccccc3)n2)c1,2,1,5,.,57*,9,69*,15*
Cc1cccc(C)c1NC(=O)C(c1ccc(C(F)(F)F)cc1)n1c(=O)c(-c2cc3ccccc3[nH]2)nc2ccccc21 (configuration not stated),.,.,1,.,47*,5,45*,69*
COc1cc(NC(=O)C2CCN(c3nnc(-n4cccc4)s3)CC2)cc(OC)c1,.,.,2,.,.,0,.,.
c1cc2c3c(cccc3c1)NC1(CCCCCC1)N2,8,-5,-3,6,-71,-4,.,.
c1ccc2nc3ccccc3nc2c1,1,-23,8,10,-11,1,.,.
CC(C)NS(=O)(=O)c1ccc(OCC(=O)N2CCN(c3ccccc3)CC2)cc1,2,1,-3,7,68*,-1,-6,-3
COc1ccc(OCCN2CCC(C(=O)NC(c3ccc(C)cc3)c3ccccn3)CC2)cc1 (configuration not stated),.,-2,-2,.,21*,0,-5,0
O=C(CN(Cc1ccc(Br)cc1)S(=O)(=O)c1ccccc1)NCc1cccnc1,-5,4,0,.,4,-2,.,.
O=C(c1cccc(F)c1)N1CCN(S(=O)(=O)c2ccccc2)CC1,5,-3,4,-7,-7,-2,.,.
O=C1C(=C(I)I)c2ccccc2-c2ccccc21,14,-56,5,.,68*,7,84*,7
CC(C)(C)NC(=O)C(c1ccc(C#N)cc1)n1c(=O)c(-c2cc3ccccc3[nH]2)nc2ccccc21 (configuration not stated),.,.,0,.,54*,1,51*,70*
CCCCCNC(=O)C(c1ccncc1)n1c(=O)c(-c2cc3ccccc3[nH]2)nc2ccccc21 (configuration not stated),.,.,-16,.,50*,-14,51*,69*
O=C(Cn1ncc(Cl)c(Cl)c1=O)N1CCN(S(=O)(=O)c2ccc3ccccc3c2)CC1,11,-415,-16,19,50*,-24,68*,15*
COc1cccc(N2CCN(S(=O)(=O)c3c(C)[nH]c(C)c3C(=O)N3CCCC3)CC2)c1,-5,2,-5,.,23*,1,1,-3
O=[N+]([O-])c1ccc(N/N=C/c2ccccc2)c(F)c1,17,0,-2,17,24*,8,27*,30*
O=C(Nc1ccc2c(c1)OCCO2)C(c1ccc(C(F)(F)F)cc1)n1c(=O)c(-c2cc3ccccc3[nH]2)nc2ccccc21 (configuration not stated),.,.,1,.,48*,6,44*,66*
SMILES,TLR9-MyD88 block,Neddyl block,NPR2 activator,TLR4-MyD88 BLA,NOD2-RIPK2 inh,GC-A act,NOD2 RIPK2 conf,NOD2 BLA counter
O=C(NCc1cccs1)c1cnn2cccnc12,4,36,2,-10,-1,-1,.,.
CC(=O)c1ccc2c3c(cccc13)C(=O)N(c1c(C)nn(C)c1C)C2=O,6,-43,2,13,0,-2,.,.
COc1ccc(NC(=O)CC2C(=O)N(c3ccc(OC)cc3)C(=S)N2NC(=O)c2cccc(F)c2)cc1 (configuration not stated),7,-14,5,-18,22*,0,5,-3
CC(C)(C)c1cc(C(=O)CCN2CCOCC2)cc(C(C)(C)C)c1O,6,-6,-8,.,48*,-3,4,-2
CSCC[C@@H](CO)NC(=O)[C@H]1O[C@@H](n2ccc(N)nc2=O)[C@H](O)[C@@H]1O,.,-2,5,.,29*,0,-6,0
CC(C)NC(=O)N[C@H]1C[C@@H]2O[C@H](CO)CC[C@@H]2O[C@@H]1CCc1ccc(-c2ccc(F)cc2)cc1,.,.,-1,.,.,8,.,.
COc1ccc(NC2=CC(=O)CC(C)(C)C2)cc1OC,-5,4,-3,11,23*,1,-11,-3
CCc1ccc(Nc2n[n+](-c3ccccc3)c(-c3ccc(N(CC)CC)cc3)s2)cc1,11,-48,-5,.,29*,-3,69*,76*
COc1ccc(N=Cc2nc(-c3ccco3)oc2O)cc1,-2,6,-9,-3,-10,-3,.,.
CC(C)(C)NC(=O)C(c1ccc(-c2ccccc2)cc1)n1c(=O)c(-c2cc3ccccc3[nH]2)nc2ccccc21 (configuration not stated),.,.,4,.,40*,7,34*,63*
COC(=O)CN1C(=O)CSc2ccc(S(=O)(=O)N3CCC(C)CC3)cc21,.,0,1,.,1,6,.,.
O=[N+]([O-])c1cc(-c2ccc(C(=S)N3CCOCC3)o2)ccc1Cl,-12,1,2,4,1,6,.,.
